Among the data in PubChem BioAssay (NCI) are growth inhibition values, retold here.

A short description of experiment [1]: NCI Yeast Anticancer Drug Screen. Data for the rad50 strain (AID 155).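 Also: 0% = growth of vehicle-only cultures of the same strain.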 Conditions: S. cerevisiae rad50 strain growth inhibition; at 50.0 µM; hits give high values. The essentials: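 Relative growth inhibition (compound vs vehicle) was measured in yeast with a defined repair-gene alteration.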
A short description of experiment [2]: NCI Yeast Anticancer Drug Screen. Data for the mec2-1 strain (AID 157). Conditions: S. cerevisiae mec2-1 strain, at 50.0 µM, hits give high values. In a few lines:
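Cells of the genetically defined mec2-1 yeast strain are incubated with test compound. Inhibition of growth is calculated against vehicle-treated controls.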

Experiment [3] in a line: NCI Yeast Anticancer Drug Screen. Data for the sgs1 mgt1 strain (AID 161).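 Also: 0% = growth of cultures given vehicle only.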 The following applies: S. cerevisiae sgs1 mgt1 strain, at 50.0 µM, hits give high values. In a few lines: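 Test agents were incubated with a DNA-repair-mutant yeast strain. Growth was then read and compared against vehicle-treated controls.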
The nature of experiment [4]: NCI Yeast Anticancer Drug Screen. Data for the cln2 rad14 strain (AID 165).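 Also: 0% = growth equal to vehicle treated cultures.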 Conditions: S. cerevisiae cln2 rad14 strain, at 50.0 µM, hits give high values. The essentials: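 The screen exposed genetically defined yeast (cln2 rad14) to test compounds and scored growth inhibition relative to vehicle-treated controls.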
Experiment [5] is described as follows: NCI Yeast Anticancer Drug Screen. Data for the bub3 strain (AID 167). Conditions: S. cerevisiae bub3 mutant strain, at 50.0 µM, hits give high values. The essentials: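 Screening used yeast with an engineered genetic alteration affecting cell cycle control. Compound-exposed cultures were compared with vehicle cultures, and reduced growth was taken as inhibition.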

A short description of experiment [6]: NCI Yeast Anticancer Drug Screen. Data for the mlh1 rad18 strain (AID 175). Conditions: S. cerevisiae mlh1 rad18 strain growth inhibition; at 50.0 µM; hits give high values. The essentials:
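Compound-treated yeast growth, normalised to vehicle controls. Strain bears defined DNA repair mutations.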

This is part of a sample that, as a whole, favours compounds with a hit. Of some 79,000 tested, about 15% had one in any assay. Unmarked numbers belong to inactive results. Activity calls are given as the source filed them. Rule as the data show it: active = growth inhibition above about 70%; inactive = the rest.

On to `CCCCCCCCCCCCCCCCS(=O)(=O)N/N=C(/c1cccc(N)c1)N1CCOCC1`, for which the growth inhibition in experiment [1] was -29.6%; in experiment [2], -40.8%; in experiment [3] it was -13.2%; in experiment [4] it was 4.2%; in experiment [5] it was -7.75%; in experiment [6], -21.2%.
For the compound `CCOC(=O)N(C)N=NCCCl`, the growth inhibition is 15.2% in experiment [1]; 2.2% in experiment [2]; -5.05% in experiment [3]; -26.9% in experiment [4]; 8.2% in experiment [5]; -4.9% in experiment [6].
Take `Cc1c(Cl)cccc1NC(=O)C1CC(Br)C(Br)CC1C(=O)O` (stereo not given): the growth inhibition in experiment [1] is 1.5%; in experiment [2], 6.7%; in experiment [3], 1.5%; in experiment [4], -48.5%; in experiment [5] it was 9.35%; in experiment [6], 31.3%.
Consider `COCCCC(NC(=O)C(CC(C)C)NC(=O)OCc1ccc(OC)cc1)C(=O)OC` (stereo not given), for which the growth inhibition in experiment [1] is -9.6%; in experiment [2], -12.9%; in experiment [3], -2.25%; in experiment [4], 6.6%; in experiment [5], -9.1%; in experiment [6], 7.8%.
For the compound `O=C(O)CNC(CO)(CO)CO`, the growth inhibition in experiment [1] was -55%; in experiment [2], -60.8%; in experiment [3] it was -36%; in experiment [4], -19.8%; in experiment [5] it was -10.8%; in experiment [6], -43%.
Take `O=C(N/N=C/c1ccc(Cl)cc1)c1ccccc1NC(=O)C1CC1`: the growth inhibition in experiment [1] is -3.85%; in experiment [2] it was -14.2%; in experiment [3] it was 28%; in experiment [4], -23.6%; in experiment [5], 11.8%; in experiment [6], 33.2%.
For `COc1ccc(-c2cc(=O)c3c(O)c(OC)c(O)c(OC)c3o2)cc1OC`, the growth inhibition in experiment [1] is -0.4%; in experiment [2], -37.5%; in experiment [3], 5.1%; in experiment [4] it was 5.15%; in experiment [5], 29.7%; in experiment [6], 20%.
On to `Cc1ccc(O)c(C=O)c1`, for which the growth inhibition in experiment [1] is -31.1%; in experiment [2], -42.1%; in experiment [3], -7.65%; in experiment [4], 11.7%; in experiment [5] it was -25.7%; in experiment [6], -6.8%.
Turning to `Nc1nc(N)nc(-c2ccccc2N)n1`, the growth inhibition was 2.2% in experiment [1]; -7.5% in experiment [2]; -14.2% in experiment [3]; -45% in experiment [4]; -22.8% in experiment [5]; 5.6% in experiment [6].
With `C=C(C)C(=O)OC1CC2(C)OC2CC(OC(C)=O)/C(C)=C/C2OC(=O)C(=C)C21` (stereo not given), the growth inhibition in experiment [1] is 20.8%; in experiment [2], 49.7%; in experiment [3], 31.7%; in experiment [4], 39.5%; in experiment [5], 46.6%; in experiment [6] it was -7.5%.
On to `CC(=O)OCC1OC(n2c(N)c(C#N)c(-c3ccccc3)c(C#N)c2=S)C(OC(C)=O)C(OC(C)=O)C1OC(C)=O` (stereo not given), for which the growth inhibition in experiment [1] is 13.4%; in experiment [2] it was 11.2%; in experiment [3] it was -21.9%; in experiment [4] it was -8.8%; in experiment [5] it was -14.7%; in experiment [6], -60.2%.
Consider `CC(=O)OC1CCC2(C)C(=CCC3C2CCC2(C)/C(=N\NS(=O)(=O)c4ccc(C)cc4)CCC32)C1` (stereo not given), for which the growth inhibition in experiment [1] is 63.7%; in experiment [2], 28.6%; in experiment [3], 43.3%; in experiment [4] it was -2.05%; in experiment [5], 40.3%; in experiment [6], 49.5%.
As to `O=C(OC1(c2nccc3ccccc23)CCCN(Cc2ccccc2)C1)c1ccccc1` (stereo not given), the growth inhibition was 28.9% in experiment [1]; 11.8% in experiment [2]; 15.9% in experiment [3]; 14.2% in experiment [4]; -1.4% in experiment [5]; 24.1% in experiment [6].
Regarding `COC(=O)C1C(=O)CC(C)(O)C(C(=O)OC)C1c1ccc(N(C)C)cc1` (stereo not given), the growth inhibition in experiment [1] was -10.5%; in experiment [2] it was 19.9%; in experiment [3], 7.7%; in experiment [4], 53%; in experiment [5], 15.1%; in experiment [6], -25.4%.
Regarding `Cc1nc(C)c(N2CCN(CN)CC2)c(=O)[nH]1`, the growth inhibition in experiment [1] is -45.2%; in experiment [2] it was -32.8%; in experiment [3] it was -48%; in experiment [4], 30.6%; in experiment [5], 14.3%; in experiment [6] it was -72.3%.
As to `C=CCSC(=S)NC`, the growth inhibition in experiment [1] is -6.2%; in experiment [2] it was -7.5%; in experiment [3] it was -2.7%; in experiment [4] it was 10.2%; in experiment [5], -0.9%; in experiment [6], 8.4%.
For `CC(C)C1CC[N-]CC1.CC(C)C1CC[N-]CC1.[Cl][Pt+2][Cl]`, the growth inhibition in experiment [1] is 82.6% (active); in experiment [2], 48%; in experiment [3] it was 86.3% (active); in experiment [4], 18.9%; in experiment [5], 36.6%; in experiment [6] it was 75.4% (active).
In the case of `O=C1C(O)=CC(=C(c2ccccc2)c2ccccc2)c2cc(Br)ccc21`, the growth inhibition is 33.7% in experiment [1]; 26.2% in experiment [2]; 44.4% in experiment [3]; 8.9% in experiment [4]; 11.4% in experiment [5]; 34.1% in experiment [6].
In the case of `Cc1cc[n+](C(C)CCC(C)[n+]2ccc(C)cc2)cc1` (stereo not given), the growth inhibition in experiment [1] is 25.2%; in experiment [2], 20.5%; in experiment [3], 42.5%; in experiment [4] it was 27%; in experiment [5], 14.2%; in experiment [6], 11.8%.
For the compound `CN(C)C(=O)c1cccnc1`, the growth inhibition in experiment [1] is 0.25%; in experiment [2], -4.25%; in experiment [3] it was -4.8%; in experiment [4], 27.1%; in experiment [5] it was -18.2%; in experiment [6], -2.35%.
